High-throughput results as filed in PubChem.
KDM4E inh: JMJD2E (human) inhibition; JMJD2E catalytic domain, FDH-coupled NADH fluorescence (FDH is formaldehyde dehydrogenase); Potency, µM (highest dose often 57.1 µM), without a hit: at the highest dose activity change, negative = inhibition, hits mostly inhibitors; 230,000 tested, 1.6% active; active = well fitted inhibition curve with a large enough effect, not every such curve was filed as active; inconclusive = small, poorly fitted or top-dose-only effect, or another doubt; inactive = no such curve, though single readings can be large or run the other way;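 also: 0% = wells with enzyme and -100% = buffer wells without enzyme; nearly all actives have a fitted effect of over 50% in size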
Target sequence (B2RXH2 1-337 limits assumed): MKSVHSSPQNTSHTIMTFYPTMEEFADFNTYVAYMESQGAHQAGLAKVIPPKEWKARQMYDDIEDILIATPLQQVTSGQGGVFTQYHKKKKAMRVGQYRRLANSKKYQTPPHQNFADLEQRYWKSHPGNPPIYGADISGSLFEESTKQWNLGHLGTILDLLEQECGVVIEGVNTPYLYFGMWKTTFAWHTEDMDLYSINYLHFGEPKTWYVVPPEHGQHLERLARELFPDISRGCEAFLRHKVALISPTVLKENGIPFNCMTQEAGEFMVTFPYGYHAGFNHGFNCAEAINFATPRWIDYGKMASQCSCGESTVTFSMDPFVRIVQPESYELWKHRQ
Tau fluor counter: counter-screen for tau fibril formation inhibitors | tau K18 P301L Alexa594 fluorescence, heparin fibrillization | Potency, µM (highest dose often 57.7 µM), for inactives: at the highest dose activity change, negative = decrease | 280,000 tested, 0.93% active | AID 1463; also: nearly all actives have a fitted effect of over 55% in size
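Human tau K18 P301L (15 uM unlabeled, 0.24 uM Alexa 594-labeled) in 100 mM sodium acetate pH 7 with 20 uM heparin, 6 hr at 37 C. ThT 30 uM added, 1 hr ambient; Alexa 594 FP and total fluorescence read at 555/632 nm.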
Tau FP inhib: inhibitors of human tau fibril formation; K18 P301L tau heparin fibrillization, Alexa594 FP, 6 h; P10636; Potency, µM (doses to about 57.7 µM), inactives show at the top dose activity, negative = inhibition, hits mostly inhibitors; 280,000 tested, 0.39% active; also: nearly all actives have a fitted effect of over 55% in size
Target sequence (P10636 561-689 P618L limits assumed): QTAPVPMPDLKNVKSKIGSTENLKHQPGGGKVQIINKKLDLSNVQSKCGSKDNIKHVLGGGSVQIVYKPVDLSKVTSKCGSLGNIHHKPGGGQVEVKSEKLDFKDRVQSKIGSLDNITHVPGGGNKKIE
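Human tau K18 […] P301L fragment, 15 uM unlabeled plus 0.24 uM Alexa 594-labeled tau (final), with compound and 20 uM heparin in 100 mM sodium acetate pH 7; 6 hr at 37 C, then Alexa 594 FP read.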
RGS12 GoLoco inh: blocks human Gai1 binding to RGS12 GoLoco peptide, red readout; Gai1:RGS12 GoLoco peptide FP, rhodamine, 10 min; Potency, µM (top dose mostly 61.6 µM), without a hit: at the highest dose activity, negative = inhibition, hits mostly inhibitors; 230,000 tested, 0.44% active; P63096; active = well fitted inhibition curve with a large enough effect, not every such curve was filed as active; inactive = no such curve, though single readings can be large or run the other way; also: nearly all actives have a fitted effect of over 30% in size
Tau fibril ThT: inhibitors of human tau fibril formation, thioflavin T binding. P10636. recombinant tau K18 P301L (four-repeat tau fragment), heparin-induced fibrillization, ThT fluorescence. Potency, µM (top dose mostly 57.4 µM), for inactives: at the top dose activity, negative = inhibition, hits mostly inhibitors. 270,000 tested, 2.1% active. AID 1460; also: nearly all actives have a fitted effect of over 55% in size
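Heparin-induced fibrillization of the P301L-mutant K18 repeat-domain fragment of human tau was followed by ThT binding in quantitative high-throughput format.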
The depositor's hits bear a star; ? = inconclusive; . = no result shown; [ ] = another dose, or the depositor's remark. Sampled rows, rich in hits. Any-hit rate of the full collection: about 3.4%. Unless noted, calls follow the shape of the dose curve; as a rule, active = well fitted curve in the direction sought with a large enough effect; inconclusive = small, poorly fitted or top-dose-only effect, or another doubt; inactive = no such curve, though single readings can be large; an effect the other way counts as inactive or inconclusive. Unless noted, % is scaled to controls: 0 for no effect and ±100 for the full control effect; potency is read from the fitted curve at half-maximal effect.

SMILES | KDM4E inh | Tau fluor counter | Tau FP inhib | RGS12 GoLoco inh | Tau fibril ThT
COc1cc(N2CCCC2)c(OC)cc1/C=C(/C#N)c1cccc(F)c1 | -14.3% | ? | 13.0% | 9.1% | ?
O=C(CCCc1ccccc1)NC1CC(=O)N(c2ccc(Cl)cc2)C1 (centres undefined) | . | -17.3% | -0.9% | . | -8.7%
CCOc1ccc(NC2C=CS(=O)(=O)C2)cc1 (centres undefined) | -5.1% | -17.1% | -0.2% | -3.4% | 35.5µM*
O=C1c2ccccc2-c2onc3c(Oc4ccccc4)cc(O)c1c23 | -6.2% | ? | -6.9% | 112.8% | 17.8µM*
CCC1c2ccc(C)n2CCN1C(=O)Nc1cc(Cl)ccc1OC (centres undefined) | -0.3% | -27.6% | ? | 4.8% | 22.4µM*
O=C(CCc1ccccc1)NC(NC(=S)Nc1cccc(Cl)c1)C(Cl)(Cl)Cl (centres undefined) | -5.3% | -0.2% | 14.1µM* | 4.5% | 9.6%
CCOC(=O)/C(=N\Nc1ccccc1)c1csc(Nc2ccc(C)cc2)n1 | -13.2% | 7.08µM*[quencher] | 7.5% | -0.7% | ?
COC(=O)c1ccc(C23CC2(C(NP(=O)(c2ccccc2)c2ccccc2)c2ccccc2)C3)cc1 (centres undefined) | ? | -12.9% | -2.4% | 1.41µM* | ?
Cn1c(NCc2ccccc2O)nc2ccccc21 | -9.8% | 4.7% | 13.8% | 1.7% | 2.5%
Cc1c(Cl)cccc1NS(=O)(=O)c1ccc2[nH]cc(C(=O)NC3CCCC3)c(=O)c2c1 | . | ? | 14.1µM* | . | 11.0%
COc1ccc2ccccc2c1C1CC(=O)N2CN(C)CSC2=C1C#N (centres undefined) | ? | -26.4% | 22.4µM* | -29.4% | 22.4µM*
O=C(Nc1cccc(Cl)c1)c1ccc2c(c1)CCN2S(=O)(=O)c1ccccc1 | . | ? | ? | . | 10.3%
Cc1cccc(N(C)c2nc3ccccc3c3nnc(C)n23)c1 | . | -1.3% | 5.2% | . | 3.5%
Cc1ccc(Nc2c(-c3ccc(C)cc3)nc3c(C)cccn23)cc1 | . | ? | 3.1% | . | ?
Cc1ccc2nc(/C(C#N)=C/c3ccc(-c4ccc(F)cc4F)o3)[nH]c2c1 | . | -18.1% | -5.5% | . | -8.8%
Cc1cccc(N=C2NC(=O)/C(=C/C=C/c3ccco3)S2)c1 | ? | -28.0% | -8.8% | 33.7% | 5.01µM*
CCSC1=N/C(=C\c2ccc(-c3ccccc3[N+](=O)[O-])o2)C(=O)S1 | ? | ? | ? | -8.4% | 5.01µM*
COc1ccc(C(=O)c2sc(Nc3cccc(OC)c3)c(C(=O)Nc3cccc(C)c3C)c2N)cc1 | -28.9% | ? | -7.8% | 0.5% | 17.8µM*
CNC(=S)N=Nc1c(O)[nH]c2ccc(C(C)C)cc12 | 5.9% | ? | -3.5% | . | 15.8µM*
Cc1nc2nc(SCc3ccc(F)cc3Cl)nn2c(C)c1Cc1ccccc1 | . | -2.6% | 1.6% | . | -6.0%
CC1(c2ccccc2)CC(C)(C)N2C(=O)C3(C(C#N)=C(N)Oc4cc(O)ccc43)c3cccc1c32 (centres undefined) | -2.5% | ? | 25.1µM* | 7.0% | -19.4%
COC(=O)c1cc(NC(=O)c2ccc3c(c2)N(Cc2cccc(Cl)c2)C(=O)c2ccccc2S3=O)cc(C(=O)OC)c1 (centres undefined) | . | -24.0% | ? | . | 2.6%
O=C(CCn1cccn1)Nc1ccc(Br)cc1F | . | 2.4% | -1.1% | . | -1.1%
CS(=O)(=O)c1ccc2c(c1)sc1nc(=O)c(/C=C3/C=CC(=O)C(O)=C3)c(N)n12 | 3.16µM* | ? | -2.0% | 77.6% | 3.98µM*
COc1cccc(C(=O)/C(C#N)=N/Nc2cccc(-c3ccnc(C)n3)c2)c1 | -1.4% | ? | -2.4% | -1.4% | 5.01µM*
SMILES | KDM4E inh | Tau fluor counter | Tau FP inhib | RGS12 GoLoco inh | Tau fibril ThT
Cc1c(C(=O)NCCc2ccc(Cl)cc2)cccc1-n1cnc2cccnc21 | . | -12.6% | -2.2% | . | 4.4%
CSc1nc(N)nc(SCC(=O)C23CC4CC(CC(C4)C2)C3)c1C#N | -22.9% | ? | ? | 0.6% | -0.5%
CCc1ccc(NC(=O)C2CCN(C(=O)N3CC(CC)Oc4ccccc43)CC2)cc1 (centres undefined) | . | 15.8µM*[quencher] | ? | . | ?
O=C(/C=C/c1cccs1)c1ccc(NC(=O)c2cccc(Br)c2)cc1 | 2.1% | ? | ? | 102.6% | 7.08µM*
Cc1cc2c(cc1S(=O)(=O)CCC(=O)N1CCCCC1C)OCC(=O)N2 (centres undefined) | . | -6.8% | 1.1% | . | ?
Cc1cc(C)c(C#N)c(Sc2ccccc2N)n1 | ? | 0.2% | -6.3% | -6.3% | -17.1%
O=C(O)c1cc(Br)ccn1 | 17.8µM* | 0.6% | 4.5% | -18.4% | 0.9%
O=C(O)c1ccc2c(c1)C(=O)/C(=C\c1ccco1)C2=O | -29.1% | ? | 15.8µM* | -13.7% | 11.2µM*
CCN(CC)CC(=O)Nc1ccc2c(c1)Nc1ccccc1CC2 | -7.8% | 15.8µM*[quencher] | 4.5% | -0.3% | ?
CCN1C(=O)/C(=C2\C=Cc3ccccc3N2CC)SC1=S | 4.9% | ? | 12.5% | 13.9% | 6.31µM*
CCn1nc(C)c2c(-c3ccccc3)cc(=O)n(C(C)C(=O)NCCc3ccccc3)c21 (centres undefined) | . | -4.5% | 3.6% | . | -18.0%
O=C(/C=C/c1ccc(O)cc1)c1ccccc1O | ? | ? | 4.6% | 46.4% | 17.8µM*
N#C/C(=C/c1ccc(N2CCCCC2)o1)C(=O)Nc1ccc(Cl)cc1 | 2.5% | -11.8% | 11.1% | -66.1% | ?
O=C1/C(=C/c2ccco2)CCc2ccccc21 | -3.8% | -14.1% | 2.9% | 8.7% | ?
COc1cccc(OC)c1OCCCN1CCOCC1 | -4.1% | 2.6% | 3.0% | -3.8% | -13.3%
COc1ccc(C2CC(=O)N3C(=C2C#N)SCC3(O)c2ccccc2)cc1 (centres undefined) | 135.8% | -20.6% | 6.7% | 194.0% | -9.7%
Cc1nn(C(C)C(=O)NC2CCCCC2)c(=O)c2c1sc1ccccc12 (centres undefined) | . | -22.8% | 1.7% | . | ?
Oc1ccc(/C=N/NC(=S)Nc2cccnc2)c(O)c1 | 28.2µM* | -23.1% | ? | 10.9% | ?
Cc1ccc(Cl)cc1NC1=C/C(=N\S(=O)(=O)c2cccs2)c2ccccc2C1=O | ? | ? | -2.1% | 66.6% | 4.47µM*
COc1cccc(NC(=O)Nc2ccc(Cc3ccncc3)cc2)c1 | 3.1% | 15.8µM*[quencher] | ? | -10.7% | -1.9%
CCc1cccc(C)c1NC(=O)c1cc(S(=O)(=O)N2CCCCCC2)cn1C | . | -5.5% | -6.0% | . | -0.3%
Cc1cc(C)nc(SCC(=O)N/N=C/c2cccn2-c2ccc(O)cc2)n1 | -2.0% | -16.6% | 9.7% | 3.16µM* | -9.0%
O=C(N=Nc1c(O)[nH]c2ccc(Br)cc12)c1ccccc1-n1cccc1 | -6.8% | 14.1µM*[quencher] | ? | 5.9% | ?
Nc1cc2nn(-c3ccccc3)nc2cc1Cl | ? | ? | ? | 0.3% | 3.55µM*
Cc1ccc(NC(=S)NCc2ccccc2)cc1S(=O)(=O)N1CCCCC1 | -2.3% | 12.6µM*[quencher] | 20µM* | -1.5% | 5.2%
